# Screens: PubChem, Broad Institute
# RAD52 inh: RAD52 DNA annealing inhibitors, primary screen, biochemical, FRET, single point, set 2; recombinant RAD52 DNA annealing, FRET fluorescence; inhibition, % at 18.7 µM; AID 651710, 2012; 360,000 compounds, 0.46% hits;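 active = every replicate showing at least 50% inhibition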
# DENV2 CPE: inhibitors of DENV2 cytopathic effect, primary screen, cell-based, plate reader, single concentration; CPE inhibition, % at 9.99 µM; DENV2-infected cells, cytopathic effect rescue; 350,000 compounds, 1.7% hits; AID 651640, 2012; in the data active = CPE inhibition above about 20%, passing the limit was not always enough; tested in BHK-21 cells
# ERAP1 HTS inh: human ERAP1 aminopeptidase inhibitors, primary screen, biochemical, single point, plate reader; recombinant ERAP1, Leu-AMC fluorescence, 60 min; inhibition, % at 10.7 µM; 340,000 compounds, 0.15% hits; AID 652197, 2013;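 active = mean replicate inhibition of at least 30%, or all replicates individually reaching that 30% level; inactive = mean below 30% and not every replicate reaching it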
# FGF22 binding: binders of human FGF22 protein, primary screen, FGF22 synaptogenesis inhibitor project, biophysical, thermal shift, single point; activity (Tm shift, normalised), % at 9.99 µM; recombinant FGF22 thermal shift, SYPRO orange fluorescence; percent of sucrose octasulfate shift, DMSO zero; 340,000 compounds, 1.5% hits; AID 651658, 2012;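 active = mean Tm shift, scaled 0 neutral to 100 positive control, at about 1.3% or above, every replicate too, limit read from the data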
# AF4-AF9 inh: inhibitors of AF4 peptide binding to AF9, primary screen, biochemical, AlphaScreen, biotin-AF4 peptide, FLAG-AF9, single point; Protein AF-9 (Homo sapiens), P42568; inhibition, % at 10 µM; 350,000 compounds, 0.47% hits;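 active = every replicate reaching a set inhibition limit, whatever the replicate mean, cut at about 25% in these data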
# Target sequence (P42568 whole entry, looked up): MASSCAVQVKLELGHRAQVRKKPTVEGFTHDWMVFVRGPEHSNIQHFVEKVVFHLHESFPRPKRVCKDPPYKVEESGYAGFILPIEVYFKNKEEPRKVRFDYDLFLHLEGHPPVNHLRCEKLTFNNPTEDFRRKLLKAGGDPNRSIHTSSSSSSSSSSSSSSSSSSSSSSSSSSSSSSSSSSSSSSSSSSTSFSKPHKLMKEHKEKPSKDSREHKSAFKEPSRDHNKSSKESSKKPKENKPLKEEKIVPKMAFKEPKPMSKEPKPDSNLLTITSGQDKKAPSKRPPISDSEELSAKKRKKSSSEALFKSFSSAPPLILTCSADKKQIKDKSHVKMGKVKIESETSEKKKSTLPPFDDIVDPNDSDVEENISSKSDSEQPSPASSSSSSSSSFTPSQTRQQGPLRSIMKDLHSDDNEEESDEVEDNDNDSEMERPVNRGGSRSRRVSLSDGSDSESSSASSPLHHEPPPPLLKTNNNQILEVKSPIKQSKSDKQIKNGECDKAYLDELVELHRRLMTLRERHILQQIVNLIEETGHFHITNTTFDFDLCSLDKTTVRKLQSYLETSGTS
# Hits are given with their value; . = inactive; ? = inconclusive; / = not tested or not shown; ! = not active in a repeat. Only some compounds are listed: those with a hit (about 4% of all), similar ones and a draw of the others.
SMILES,RAD52 inh,DENV2 CPE,ERAP1 HTS inh,FGF22 binding,AF4-AF9 inh
Cc1ccc(S(=O)(=O)N(C)C[C@H]2OCCCC[C@@H](C)Oc3ccc(NC(=O)NC(C)C)cc3C(=O)N([C@H](C)CO)C[C@@H]2C)cc1,.,72.4,.,/,.
CCOc1ccc(-n2nnnc2SCC(=O)Nc2cccc(O)c2)cc1,.,.,.,.,27.5
Cc1ccc(S(=O)(=O)Nc2cccc3c2O[C@@H](CN(C)S(=O)(=O)c2ccc(Cl)cc2)[C@@H](C)CN([C@@H](C)CO)C3=O)cc1,.,20.8,.,.,.
Cc1ccc(S(=O)(=O)N2c3ccc(S(N)(=O)=O)cc3CC2C)cc1 (stereo not given),.,.,.,44.0,.
Cc1nc2ncccn2c1-c1csc(Nc2ccc(N(C)C)cc2)n1,.,.,.,.,44.3
CN(C(=O)COC(=O)c1ccccc1NC(=O)c1ccco1)C1CCS(=O)(=O)C1 (stereo not given),.,.,.,.,.
C[C@@H]1CN([C@H](C)CO)C(=O)c2cccc(NC(=O)c3ccncc3)c2O[C@@H]1CN(C)S(=O)(=O)c1cccs1,.,26.5,.,.,.
CCNC(=O)C[C@@H]1CC[C@@H]2[C@H](COC[C@@H](O)CN2C(=O)Nc2ccc3c(c2)OCO3)O1,.,.,.,.,.
Cc1noc(C)c1NC(=O)Nc1ccc2c(c1)C(=O)N([C@@H](C)CO)C[C@H](C)[C@@H](CN(C)Cc1ccc(Cl)c(Cl)c1)OCCCC[C@H](C)O2,.,27,.,.,.
CC(C)CC(NC(=O)CC12CC3CC(CC(C3)C1)C2)C(=O)NC1=NCCS1 (stereo not given),.,.,.,42.9,.
C[C@H]1CCCCO[C@H](CN(C)C(=O)NC2CCCCC2)[C@@H](C)CN([C@@H](C)CO)C(=O)c2cc(NS(=O)(=O)c3ccc(F)cc3)ccc2O1,.,23.9,.,.,.
C[C@H](NC(=O)C[C@@H]1C=C[C@@H](NC(=O)C2CCOCC2)[C@@H](CO)O1)c1ccccc1,.,.,.,.,.
COc1ccc(NC(=O)N(C)C[C@H]2Oc3ncc(-c4ccc(C#N)cc4)cc3C(=O)N([C@@H](C)CO)C[C@@H]2C)cc1,.,.,.,.,.
C=C[C@@H](COC(=O)c1ccc([N+](=O)[O-])cc1)N(Cc1ccc(OC)cc1)S(=O)(=O)c1ccc(Br)cc1,.,23.9,.,.,.
CS(=O)(=O)N(CC(=O)Nc1ccccc1C(=O)N1CCCC1)c1ccc2c(c1)OCO2,.,.,.,43.4,.
CCNC(=O)C[C@H]1CC[C@@H]2[C@@H](COc3ccc(NC(=O)c4ccc(F)c(F)c4)cc3C(=O)N2C)O1,.,.,.,.,.
CC12CCC3c4ccc(OCCCO)c([N+](=O)[O-])c4CCC3C1CCC2=O (stereo not given),.,43.4,.,.,.
Cn1ncc(Cl)c1C(=O)N1CCN(S(=O)(=O)c2ccc(F)cc2)CC1,.,?,.,.,.
CCCCOC(=O)C1CN(c2ccccc2)N=C1C(C)=O (stereo not given),.,?,.,43.2,.
CO[C@@H]1CN(C)C(=O)c2cc(NS(=O)(=O)CC(F)(F)F)ccc2OC[C@H](C)N(C(=O)NC(C)C)C[C@@H]1C,.,.,.,.,.
COc1ccc(S(=O)(=O)N[C@H]2CC[C@H](CC(=O)NCCc3ccncc3)O[C@H]2CO)cc1,.,23,.,.,.
CN(C)C(=O)C[C@H]1CC[C@@H]2[C@H](COC[C@@H](O)CN2C(=O)C2CC2)O1,.,.,.,.,.
O=C(C1CCCCC1)N1CC2(C1)[C@@H](c1ccccc1)[C@@H](CO)N2CC1CCCC1,.,69.4,.,/,.
Cc1cccc(C)c1N1C(=O)CC(Sc2ccccc2N)C1=O (stereo not given),.,.,.,44,.
CC(=O)C1=C(C)N(Cc2ccc(Cl)cc2)C(=S)NC1c1ccccc1 (stereo not given),.,.,.,.,/
SMILES,RAD52 inh,DENV2 CPE,ERAP1 HTS inh,FGF22 binding,AF4-AF9 inh
O=C(C[C@H]1C[C@@H]2c3cc(NC(=O)c4cccnc4)ccc3O[C@@H]2[C@H](CO)O1)NCc1cccnc1,.,.,.,.,.
COc1ccc(-c2csc(-c3ccccc3)n2)c(OC)c1,.,.,.,43.1,.
COc1cccc(C2NC(=S)NC(C)=C2C(=O)c2ccccc2)c1OC (stereo not given),.,.,.,43,.
CCOC(=O)C1=C(C)N(CCCC(=O)O)C(=O)NC1c1ccc([N+](=O)[O-])cc1 (stereo not given),.,102.2,.,.,.
CCNC(=O)C[C@H]1CC[C@H]2[C@H](COc3ccc(NC(=O)c4ccc(F)c(F)c4)cc3C(=O)N2C)O1,.,88,.,.,.
C[C@H](CO)N1C[C@H](C)[C@@H](CN(C)Cc2cccnc2)OCc2ccccc2-c2c(n(C)c3ccccc23)C1=O,.,.,.,.,.
O=c1c2ccccc2nc2c3ccccc3c(NCCO)nn12,.,73,.,.,.
CCCCC(OC(=O)c1ccco1)C(=O)NCc1ccc(C)cc1 (stereo not given),.,.,.,.,.
C[C@H](CO)N1C[C@H](C)[C@H](CN(C)Cc2ccncc2)Oc2c(NC(=O)C3CC3)cccc2C1=O,.,.,.,.,.
CC(=O)C1=C(C)N(Cc2ccc(Cl)cc2)C(=S)NC1c1ccc(Cl)cc1 (stereo not given),.,55,.,.,/
O=[N+]([O-])c1ccccc1/C=N/N1CCN(Cc2ccccc2)CC1,.,.,.,.,?
O=C(c1ccc(F)cc1)N1C[C@@H]2[C@H](c3ccccc31)[C@@H](CO)N2Cc1ccc2c(c1)OCO2,.,.,.,.,.
C[C@@H]1CN([C@H](C)CO)C(=O)Cc2cc(NC(=O)Cn3cnnn3)ccc2O[C@@H]1CN(C)CC1CCCCC1,.,22,.,.,.
Cc1noc(C)c1C(=O)OCC(=O)Nc1ccc(C(N)=O)cc1,.,.,.,.,.
CC1CN(C(C)C)C(C)CC1OC(=O)c1ccccc1 (stereo not given),.,.,.,.,.
CCC(=O)N1[C@@H](CO)[C@@H](c2ccccc2)C12CN(Cc1cc(F)ccc1F)C2,.,.,.,.,.
CCCn1c(SCC(=O)NC)nc2sc3c(c2c1=O)CCC3,.,.,.,.,.
O=C(c1cccc([N+](=O)[O-])c1)c1cc2ccccc2o1,.,46,.,.,.
C[C@H]1CN([C@@H](C)CO)C(=O)c2ccccc2-c2ccccc2CO[C@H]1CN(C)S(=O)(=O)CC(F)(F)F,/,.,.,.,.
